Results taken from PubChem BioAssay (NCI).
This is part of a sample that, as a whole, favours compounds with a hit. Of some 83,000 tested, about 20% had one in any assay.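 Results are percent growth after 48 hours of single-concentration exposure. 100 means growth as in untreated cells, lower positive values show inhibition; negative values down to -100 show cell death.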 Calls of active or inactive are those of the source. The calls were made as follows: active = growth percent below 10; inactive = the rest.

How the values were obtained:
Assay in all cases: NCI-60 one-dose screen, 48 h (100 = growth as untreated, 0 = no growth, -100 = all killed)
[1] = system: SR leukemia; conditions: 10 µM unless noted
[2] = system: RPMI-8226 leukemia; conditions: 10 µM unless noted
[3] = system: OVCAR-8 ovarian; conditions: 10 µM unless noted
[4] = system: OVCAR-5 ovarian; conditions: 10 µM unless noted
[5] = system: OVCAR-4 ovarian; conditions: 10 µM unless noted
[6] = system: SK-OV-3 ovarian; conditions: 10 µM unless noted
[7] = system: IGROV1 ovarian; conditions: 10 µM unless noted
[8] = system: OVCAR-3 ovarian; conditions: 10 µM unless noted
[9] = system: NCI/ADR-RES ovarian; conditions: 10 µM unless noted
[10] = system: T-47D breast; conditions: 10 µM unless noted
[11] = system: BT-549 breast; conditions: 10 µM unless noted
[12] = system: MDA-MB-435 melanoma; conditions: 10 µM unless noted
[13] = system: SW-620 colon; conditions: 10 µM unless noted
[14] = system: MCF7 breast; conditions: 10 µM unless noted
[15] = system: HCT-116 colon; conditions: 10 µM unless noted
[16] = system: HCC-2998 colon; conditions: 10 µM
[17] = system: KM12 colon; conditions: 10 µM unless noted

Measured: growth

COc1ccc(S(=O)(=O)N(C(C)=O)c2ccccc2/C=C/c2cc[n+]([O-])cc2)cc1
active: [6] 6.17% | [12] -50.8% | [15] 5.12% | [16] 8.66%
inactive: [1] 16.4% | [2] 22.2% | [3] 14.9% | [4] 35.4% | [5] 42.4% | [7] 24.5% | [8] 28.2% | [9] 17.5% | [10] 27.2% | [11] 16.2% | [13] 23.6% | [14] 15.2%

O=C1C=CC2(NN=C(c3ccccc3)N2c2cccc(Cl)c2)C(Cl)=C1 (stereo not drawn)
inactive: [1] 67.3% | [2] 58.6% | [3] 76% | [4] 92.3% | [5] 70.5% | [6] 70.7% | [7] 87.1% | [8] 84.9% | [9] 89.7% | [10] 37.9% | [11] 88.5% | [12] 86.3% | [13] 90.2% | [14] 79% | [15] 73.4% | [16] 105% | [17] 78.1%

CCN(CC)CCN1C(=O)c2cccc3c(-c4ccc5c(c4)ncn5C4CCCCC4)ccc(c23)C1=O
active: [1] -14% | [2] -33% | [10] -9.17% | [11] 4.57% | [14] -7% | [15] -66.1%
inactive: [3] 25.9% | [4] 36.4% | [5] 32.9% | [6] 21.2% | [7] 28.4% | [8] 44.8% | [9] 21.8% | [12] 17% | [13] 11.2% | [16] 36.7% | [17] 24.3%

CCCCCCCC12Cc3ccccc3C1=Nc1c(c3ccccc3n1C)C2=O (stereo not drawn)
inactive: [1] 82.6% | [2] 91.8% | [3] 85.2% | [4] 86.5% | [5] 97.4% | [6] 81.6% | [7] 69.5% | [8] 92.9% | [9] 94.2% | [10] 72.4% | [11] 108% | [12] 105% | [13] 97% | [14] 80.2% | [15] 73.9% | [16] 96.3% | [17] 94.2%

CNC(=O)CN1CCC(Oc2cc3c(Nc4cccc(Cl)c4F)ncnc3cc2OC)CC1
inactive: [1] 63.8% | [2] 70.9% | [3] 45.6% | [4] 25.3% | [5] 70.5% | [8] 46.3% | [9] 56.6% | [11] 93.5% | [12] 98.2% | [13] 71.5% | [14] 51.1% | [15] 54.7% | [16] 83.2% | [17] 81.4%
active: [6] -22.4% | [7] -25.2% | [10] -11.2%

Cc1cc([C@@H](C)Nc2ccccc2C(=O)O)c2nc(N3CCOCC3)cc(=O)n2c1
active: [6] -13.2% | [7] -4.69% | [10] -27.6%
inactive: [1] 25% | [2] 71.8% | [3] 45.6% | [4] 51.8% | [5] 77.3% | [8] 31.1% | [9] 58.1% | [11] 22.3% | [12] 58% | [13] 35% | [14] 16.4% | [15] 23% | [16] 60.1% | [17] 57%

C=CC(=O)N1CCC[C@H](n2c(=O)n(-c3ccc(Oc4ccccc4)cc3)c3c(N)ncnc32)C1
active: [6] 3%
inactive: [1] 74% | [2] 76.4% | [3] 65.8% | [4] 86.6% | [5] 85.3% | [7] 30.7% | [8] 76.4% | [9] 74.9% | [10] 37.7% | [11] 91.9% | [12] 101% | [13] 97.4% | [14] 86.5% | [15] 74% | [16] 100% | [17] 92.1%

COc1ccc(-c2cc3c(C)nc(N)nc3n(C3CCC(OCCO)CC3)c2=O)cn1 (stereo not drawn)
active: [1] 1.95% | [2] 3.64% | [3] -12.6% | [4] -18.8% | [5] -7.57% | [6] -49.9% | [7] -36.9% | [8] -10.5% | [9] -14.7% | [10] -50.5% | [11] -18.1% | [12] -18.5% | [13] 7.56% | [14] 1.58% | [15] 7.89% | [16] -0.799% | [17] 5.53%

c1cc(OCCN2CCCCC2)cc(-c2n[nH]c3ccc(-c4ncn[nH]4)cc23)c1
inactive: [2] 58.4% | [3] 72.2% | [4] 56.5% | [5] 62.7% | [6] 31.8% | [7] 30.9% | [8] 69% | [9] 89.7% | [10] 68.3% | [11] 70.3% | [12] 42.1% | [13] 35.6% | [14] 57.9% | [15] 28.7% | [16] 66.7% | [17] 39.6%
active: [1] 7.19%

C=CC(=O)Nc1cc2c(Nc3ccc(F)c(Cl)c3)ncnc2cc1C#CC(C)(C)N1CCN(C)CC1
active: [1] -14.2% | [2] -34.2% | [3] -73.5% | [4] -95.5% | [5] -96.2% | [6] -96.6% | [7] -73.9% | [8] -96.7% | [9] -52.2% | [10] -81.5% | [11] -94% | [12] -98.1% | [13] -78% | [14] -65.2% | [15] -92.6% | [16] -81.5% | [17] -90.2%

Cn1ccnc1C(=O)/C=C/c1ccc(CC(=O)Nc2ccc(Br)cc2)cc1
active: [1] 3.22% | [2] 8.13% | [3] 3.98% | [10] 4.43% | [13] 4.81%
inactive: [4] 21.8% | [5] 43.2% | [6] 54.6% | [7] 11.3% | [8] 11.1% | [9] 16.3% | [11] 12.1% | [12] 45.6% | [14] 12% | [15] 12% | [16] 15.3%

Nc1ncnc2c1c(-c1cccc(OCc3ccccc3)c1)cn2C1CC(CN2CCC2)C1 (stereo not drawn)
inactive: [3] 34.9% | [4] 36% | [5] 57.4% | [6] 40.2% | [7] 22.4% | [8] 58.8% | [9] 35.4% | [11] 33% | [16] 17%
active: [1] -17.7% | [2] -24% | [10] -38.2% | [12] -43.6% | [13] 3.94% | [14] -22% | [15] 9.54% | [17] 6.66%

Cn1cc(-c2cnn3c(N)c(Br)c([C@@H]4CCCNC4)nc23)cn1
active: [1] 4.1%
inactive: [2] 24.3% | [3] 50.8% | [4] 56.9% | [5] 61.2% | [6] 38.1% | [7] 36.9% | [8] 59.8% | [9] 51.5% | [10] 59.8% | [11] 52.1% | [12] 39.1% | [13] 63.8% | [14] 31.5% | [15] 35.8% | [16] 53.7% | [17] 18.4%

COc1cc(CCc2cc(NC(=O)c3ccc(N4C[C@@H](C)N[C@@H](C)C4)cc3)n[nH]2)cc(OC)c1
inactive: [2] 41.5% | [3] 58.4% | [4] 29.7% | [5] 49.6% | [6] 25.6% | [7] 16.7% | [8] 78.8% | [9] 91.3% | [10] 63.7% | [11] 43.8% | [12] 28.4% | [13] 28.7% | [14] 19.9% | [15] 25.6% | [16] 56.3%
active: [1] -11% | [17] 3.18%

COC(=O)N[C@@H](C)CNc1nccc(-c2cn(C(C)C)nc2-c2cc(Cl)cc(NS(C)(=O)=O)c2F)n1
inactive: [1] 51.7% | [2] 113% | [3] 72.5% | [4] 42.9% | [5] 71.4% | [6] 22.8% | [7] 42.2% | [8] 87% | [9] 96.8% | [10] 79.3% | [11] 72.9% | [12] 25.5% | [13] 52.7% | [14] 95.2% | [15] 19.5% | [16] 69.6% | [17] 69.7%

CN(C)C/C=C/C(=O)Nc1cc2c(Nc3ccc(F)c(Cl)c3)ncnc2cc1O[C@H]1CCOC1
active: [1] -15.8% | [2] -20.3% | [3] -2.55% | [6] -15.1% | [7] -27.1% | [8] -14% | [9] 5.68% | [10] -6.55% | [11] -1.8% | [12] 2.71% | [13] -22.6% | [14] 3.59% | [15] -59.8% | [16] -71% | [17] -0.867%
inactive: [4] 17% | [5] 20.1%

O=C1C=CC2(NN=C(c3ccccc3)N2c2ccccc2)c2cccc(O)c21 (stereo not drawn)
inactive: [1] 38.5% | [2] 65.5% | [3] 62.2% | [4] 39.9% | [5] 40.8% | [6] 91.2% | [7] 53.8% | [8] 11.3% | [9] 42.2% | [10] 78.8% | [11] 41.1% | [13] 34.9% | [14] 35.4% | [15] 18.1% | [16] 54.2%
active: [12] -92.4%

O=C(/C=C/c1ccc2c(c1)OCO2)c1c(O)c2ccccc2oc1=O
inactive: [1] 79% | [2] 115% | [3] 93.9% | [4] 102% | [5] 106% | [6] 94.2% | [7] 112% | [8] 104% | [9] 102% | [10] 89% | [11] 95.8% | [12] 104% | [13] 128% | [14] 88.9% | [15] 86.9% | [16] 112% | [17] 93.6%
